# The supplement of paper PMC6897291
# Where a name gives a salt, the structure may show the parent alone.
# System: RIVA
# Test: growth inhibition by drug alone (1 - RLU/untreated control) (fraction); higher = stronger inhibition
# Conditions: 177Lu-lilotomab satetraxetan 0 ug/ml
# Method: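 RIVA (RI-1) ABC-DLBCL cells were pretreated or not for 18 h with 0.5 ug/ml 177Lu-lilotomab satetraxetan (600 MBq/mg), washed and seeded (3000 cells/well) on 384-well plates pre-printed with the Selleck Cambridge Cancer Compound library. Viability was read by RealTime-Glo luminescence on days 3-6 after seeding. Effect = 1 - RLU/mean RLU of the 48 untreated no-drug control wells per plate; Bliss score = (M-E)/(1-Fa).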
structure (smiles),measurement,setting,value
CCCCc1nc2cc(/C=C/C(=O)NO)ccc2n1CCN(CC)CC [SB939 (Pracinostat)],growth inhibition by drug alone,"10 nM, time (day): 3",0.107
same,growth inhibition by drug alone,"10 nM, time (day): 4",0.0736
same,growth inhibition by drug alone,"10 nM, time (day): 5",0.0778
same,growth inhibition by drug alone,"10 nM, time (day): 6",0.0437
same,growth inhibition by drug alone,"100 nM, time (day): 3",0.513
same,growth inhibition by drug alone,"100 nM, time (day): 4",0.435
same,growth inhibition by drug alone,"100 nM, time (day): 5",0.418
same,growth inhibition by drug alone,"100 nM, time (day): 6",0.353
Cn1nnc2c(C(N)=O)ncn2c1=O [Temozolomide],growth inhibition by drug alone,"10 nM, time (day): 3",0.0977
same,growth inhibition by drug alone,"10 nM, time (day): 4",0.0337
same,growth inhibition by drug alone,"10 nM, time (day): 5",-0.0714
same,growth inhibition by drug alone,"10 nM, time (day): 6",-0.291
same,growth inhibition by drug alone,"100 nM, time (day): 3",0.0972
same,growth inhibition by drug alone,"100 nM, time (day): 4",0.055
same,growth inhibition by drug alone,"100 nM, time (day): 5",0.0367
same,growth inhibition by drug alone,"100 nM, time (day): 6",-0.03
CCN[C@H]1C[C@H](C)S(=O)(=O)c2sc(S(N)(=O)=O)cc21 [Dorzolamide HCL],growth inhibition by drug alone,"10 nM, time (day): 3",-0.103
same,growth inhibition by drug alone,"10 nM, time (day): 4",-0.133
same,growth inhibition by drug alone,"10 nM, time (day): 5",-0.166
same,growth inhibition by drug alone,"10 nM, time (day): 6",-0.25
same,growth inhibition by drug alone,"100 nM, time (day): 3",-0.0335
same,growth inhibition by drug alone,"100 nM, time (day): 4",-0.0982
same,growth inhibition by drug alone,"100 nM, time (day): 5",-0.134
same,growth inhibition by drug alone,"100 nM, time (day): 6",-0.179
CC(C)CC(=O)Nc1n[nH]c2c1CN(C(=O)C1CCN(C)CC1)C2(C)C,growth inhibition by drug alone,"10 nM, time (day): 3",0.109
same,growth inhibition by drug alone,"10 nM, time (day): 4",0.0478
same,growth inhibition by drug alone,"10 nM, time (day): 5",0.0236
same,growth inhibition by drug alone,"10 nM, time (day): 6",-0.141
same,growth inhibition by drug alone,"100 nM, time (day): 3",0.546
same,growth inhibition by drug alone,"100 nM, time (day): 4",0.346
same,growth inhibition by drug alone,"100 nM, time (day): 5",0.355
same,growth inhibition by drug alone,"100 nM, time (day): 6",0.378
COc1cc(Nc2ncc(F)c(Nc3ccc4c(n3)N(COP(=O)(O)O)C(=O)C(C)(C)O4)n2)cc(OC)c1OC,growth inhibition by drug alone,"10 nM, time (day): 3",-0.112
same,growth inhibition by drug alone,"10 nM, time (day): 4",-0.134
same,growth inhibition by drug alone,"10 nM, time (day): 5",-0.185
same,growth inhibition by drug alone,"10 nM, time (day): 6",-0.286
same,growth inhibition by drug alone,"100 nM, time (day): 3",-0.0605
same,growth inhibition by drug alone,"100 nM, time (day): 4",-0.0606
same,growth inhibition by drug alone,"100 nM, time (day): 5",-0.107
same,growth inhibition by drug alone,"100 nM, time (day): 6",-0.168
